The values below come from PubChem BioAssay (Tox21).

The target in test [1] is Luciferin 4-monooxygenase (Photinus pyralis) (UniProt P08659). Briefly: qHTS assay to identify small molecule inhibitors of firefly luciferase (AID 1224835). Also: nearly all actives have a fitted effect of over 25% in size. The essentials:
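Biochemical qHTS: compounds run as interplate titrations against purified firefly enzyme, with D-luciferin and ATP each at its KM concentration. Light output recorded by CCD imaging.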
In general terms: In qHTS, concentration-response curves come from the screen itself.

A short description of test [2]: qHTS assay to identify small molecule agonists of the constitutive androstane receptor (CAR) signaling pathway - cell viability counter screen (AID 1224836). Also: nearly all actives have a fitted effect of over 45% in size. The essentials:
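23 h treatment, 37 C, 5% CO2. Cell line: HepG2 stably expressing hCAR with a CYP2B6-2.2kb construct. Co-treatment: PK11195, 0.75 uM final. Read-out: CellTiter-Fluor fluorescence intensity.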

A short description of test [3]: qHTS assay to identify small molecule antagonists of the constitutive androstane receptor (CAR) signaling pathway - cell viability counter screen (AID 1224837). Also: nearly all actives have a fitted effect of over 45% in size. The essentials: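 Counter screen run in HepG2-CYP2B6-hCAR cells: 4 hr settle, compound titration (15 concentrations) with 50 nM CITCO, 23 hr at 37 C/5% CO2, CellTiter-Fluor fluorescence.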
Test [4] deals with Nuclear receptor subfamily 1 group I member 3 (Homo sapiens) (UniProt Q14994). Briefly: qHTS assay to identify small molecule antagonists of the constitutive androstane receptor (CAR) signaling pathway (AID 1224838).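 Also: HepG2 cells stably expressing hCAR with CYP2B6 luciferase reporter stimulated by CITCO; nearly all actives have a fitted effect of over 40% in size.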 The essentials: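 Cell line: HepG2 double-stable for hCAR and CYP2B6-2.2kb reporter. Agonist: CITCO, 50 nM final. Compounds: 15 concentrations, 24 h, 37 C. Detection: ONE-Glo luminescence.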
Sequence of Nuclear receptor subfamily 1 group I member 3 (Homo sapiens) (Q14994 whole entry, looked up): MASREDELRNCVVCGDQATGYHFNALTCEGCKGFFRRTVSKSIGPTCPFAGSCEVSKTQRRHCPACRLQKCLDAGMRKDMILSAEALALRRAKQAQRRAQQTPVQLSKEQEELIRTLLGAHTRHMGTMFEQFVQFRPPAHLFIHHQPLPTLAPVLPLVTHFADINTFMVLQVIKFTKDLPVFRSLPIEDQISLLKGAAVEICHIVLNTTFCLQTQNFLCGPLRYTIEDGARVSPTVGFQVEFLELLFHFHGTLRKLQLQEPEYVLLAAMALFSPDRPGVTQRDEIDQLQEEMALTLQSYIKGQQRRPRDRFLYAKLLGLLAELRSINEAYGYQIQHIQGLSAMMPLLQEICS

The target is the same in test [5]. As to the kind of experiment: qHTS assay to identify small molecule agonists of the constitutive androstane receptor (CAR) signaling pathway (AID 1224839).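 Also: HepG2 cells stably carrying human CAR and a CYP2B6 luciferase reporter; nearly all actives have a fitted effect of over 15% in size.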 The essentials: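 Compounds tested at 15 concentrations on HepG2 cells stably harbouring hCAR and CYP2B6-2.2kb reporter constructs, co-treated with PK11195 (0.75 uM final), 24 h at 37 C; luminescent reporter signal quantified.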

A short description of test [6]: qHTS assay to identify small molecule antagonists of the estrogen related receptor signaling pathway with the pleiotropic PPARgamma coactivator (PGC) from Tox21 10K library - cell viability counter screen (AID 1224840; active = well fitted cell-killing curve with a large enough effect in the repeat runs, not every such curve was filed as active; also: nearly all actives have a fitted effect of over 40% in size). The essentials: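 Following seeding of 2,000 PGC/ERR cells/well and 6 hours' incubation, test compounds were delivered in DMSO. The plates then sat 17.5 hours at 37 C before a fluorogenic live-cell protease reagent (CellTiter-Fluor) was read after 30 min.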

For test [7], the target named is Thyrotropin receptor (Homo sapiens) (UniProt P16473). As to the kind of experiment: qHTS assay to identify small molecule agonists of the thyroid stimulating hormone receptor (TSHR) signaling pathway (AID 1224843; calls by dose curve; also: nearly all actives have a fitted effect of over 45% in size). The essentials:
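Steps: seed 800 TSHR-HEK293 cells per well; add test compound and hold 30 min at ambient temperature; dispense cAMP-d2 then anti-cAMP cryptate; incubate 1 h at ambient; measure fluorescence intensity.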

The nature of test [8]: qHTS assay to identify small molecule agonists of the hypoxia (HIF-1) signaling pathway - cell viability counter screen (AID 1224844; calls by dose curve; also: nearly all actives have a fitted effect of over 50% in size; also: potency is read from the fitted curve at half-maximal effect). The essentials: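 Cells (HRE-bla ME-180, 2,000 per well) sat 5 hrs at 37C, got compound for 17 hrs, were read for CCF4-AM FRET, and were finally lysed with CellTiter-Glo for a 30 min room-temperature luminescence read.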
The nature of test [9]: qHTS assay to identify small molecule agonists of H2AX - cell viability counter screen (AID 1224847; calls by dose curve; also: top concentration of the series differs between compounds; nearly all actives have a fitted effect of over 30% in size). The essentials:
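Compounds tested at 15 concentrations were incubated 3 hr at 37C with wild-type CHO-K1 cells; cellular ATP-based luminescence (CellTiter-Glo) indicated viability.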

The nature of test [10]: qHTS RealTime-Glo MT Cell Viability Assay in HepG2 cells - 24 hour (AID 1224867). Also: nearly all actives have a fitted effect of over 50% in size. The essentials:
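Cell number in HepG2 cultures estimated from NanoLuc luminescence generated by metabolic reduction of a prosubstrate by living cells. The homogeneous, nonlytic format allowed repeated reads at 0, 8, 16, 24, 32 and 40 h of compound exposure.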

Test [11] can be described thus: qHTS RealTime-Glo MT Cell Viability Assay in HEK293 cells - 32 hour (AID 1224868). Also: nearly all actives have a fitted effect of over 50% in size. Also: potency is read from the fitted curve at half-maximal effect. As to activity change, negative = cytotoxic: top concentration of the series differs between compounds. The essentials: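 Homogeneous bioluminescent viability format in HEK293 cells (600 cells/well). Following 5 h at 37 C/5% CO2, 23 nL compound was pintooled; the signal was measured repeatedly during 40 h incubation.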
A short description of test [12]: A CellTox Green Cytotoxicity Assay to monitor cytotoxicity in HEK293 cells - 0 hour (AID 1224869). Also: nearly all actives have a fitted effect of over 50% in size. The essentials:
(§1)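 Fluorescence intensity, read at 0, 8, 16, 24, 32 and 40 h of compound treatment, reflected dye binding to DNA of dead HEK293 cells; compounds (23 nL, DMSO) were added 5 h after plating cells with reagent.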

Test [13] can be described thus: qHTS RealTime-Glo MT Cell Viability Assay in HepG2 cells - 40 hour (AID 1224870). Also: nearly all actives have a fitted effect of over 50% in size. The essentials: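 HepG2 cells (600/well) mixed with RealTime-Glo MT reagent, settled 5 h at 37 C/5% CO2 before compound addition. Nonlytic NanoLuc luminescence from viable-cell prosubstrate reduction read repeatedly during 40 h treatment at 37 C.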
Test [14] is described as follows: A CellTox Green Cytotoxicity Assay to monitor cytotoxicity in HEK293 cells - 40 hour (AID 1224871). Also: nearly all actives have a fitted effect of over 45% in size. Also: potency is read from the fitted curve at half-maximal effect. The essentials:
as §1

Test [15] is described as follows: qHTS assay to identify small molecule antagonists of the estrogen related receptor signaling pathway with the pleiotropic PPARgamma coactivator (PGC) from Tox21 10K library (AID 1224841; call rule not given here). The essentials:
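qHTS antagonist format: PGC/ERR cells, 2k/well, compound in DMSO by pin transfer after 6 h attachment, 18 h treatment at 37 C, One-Glo luminescence read at 30 min.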

Test [16] in a line: qHTS assay to identify small molecule agonists of the estrogen related receptor signaling pathway with the pleiotropic PPARgamma coactivator (PGC) from Tox21 10K library (AID 1224842). Also: nearly all actives have a fitted effect of over 15% in size. The essentials:
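PGC/ERR reporter cell line, 2,000 cells per well, incubated 6 h at 37 C before 23 nL compound in DMSO was added. After 18 h at 37 C, One-Glo luminescence read following 30 min at room temperature.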

A short description of test [17]: qHTS assay to identify small molecule agonists of H2AX (AID 1224845; active = well fitted activation curve with a large enough effect in the signal ratio in the repeat runs, not every such curve was filed as active; the % refers to the signal ratio). The essentials: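 Wild-type CHO-K1 cells, plated overnight, exposed 3hr at 37C to 15 concentrations (0.76% DMSO final). Lysed, then HTRF anti-pH2AX (S139) cryptate and anti-H2AX-d2 antibodies, 24 hr room temperature; 665/620 nm emission read.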
Test [18] is described as follows: qHTS assay to identify small molecule agonists of the hypoxia (HIF-1) signaling pathway (AID 1224846; active = well fitted activation curve with a large enough effect in the signal ratio in the repeat runs, not every such curve was filed as active; the % refers to the signal ratio). The essentials:
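A low-serum medium (0.5% dialyzed FBS) holding 2,000 HRE-bla ME-180 cells per well is preincubated for 5 hrs, dosed with compounds by pintool, and kept a further 17 hrs at 37C, 5% CO2 before CCF4-AM FRET detection of beta-lactamase.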

The nature of test [19]: qHTS assay to identify small molecule agonists of the estrogen related receptor (ERR) signaling pathway from Tox21 library (AID 1224849; calls by dose curve; also: nearly all actives have a fitted effect of over 15% in size). The settings on record: ERR reporter cell line, ONE-Glo luciferase, 18 h. The essentials:
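Screening used an NTP-provided ERR luciferase cell line. Compounds in DMSO were added 6 h after seeding and left 18 h at 37 C before a 30 min ONE-Glo step and luminescence reading.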

A short description of test [20]: qHTS assay to identify small molecule antagonists of the estrogen related receptor (ERR) signaling pathway from Tox21 library (AID 1224848). Also: nearly all actives have a fitted effect of over 50% in size. The essentials: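 Luminescent reporter read-out (ONE-Glo) from NTP's ERR cell line after 18 h treatment at 37 C with DMSO-dissolved Tox21 compounds; cells pre-plated 6 h beforehand at 2,000 per well.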

Unmarked numbers belong to inactive results. Results filed as inconclusive are left out. The source made the active and inactive calls. Unless noted, calls follow the shape of the dose curve; as a rule, active = well fitted curve in the direction sought with a large enough effect in the repeat runs; inconclusive = weak or mixed curves; inactive = no such curve, though single readings can be large; an effect the other way counts as inactive or inconclusive.
% is scaled to controls: 0 for no effect and ±100 for the full control effect.

Sequence of Thyrotropin receptor (Homo sapiens) (P16473 whole entry, looked up): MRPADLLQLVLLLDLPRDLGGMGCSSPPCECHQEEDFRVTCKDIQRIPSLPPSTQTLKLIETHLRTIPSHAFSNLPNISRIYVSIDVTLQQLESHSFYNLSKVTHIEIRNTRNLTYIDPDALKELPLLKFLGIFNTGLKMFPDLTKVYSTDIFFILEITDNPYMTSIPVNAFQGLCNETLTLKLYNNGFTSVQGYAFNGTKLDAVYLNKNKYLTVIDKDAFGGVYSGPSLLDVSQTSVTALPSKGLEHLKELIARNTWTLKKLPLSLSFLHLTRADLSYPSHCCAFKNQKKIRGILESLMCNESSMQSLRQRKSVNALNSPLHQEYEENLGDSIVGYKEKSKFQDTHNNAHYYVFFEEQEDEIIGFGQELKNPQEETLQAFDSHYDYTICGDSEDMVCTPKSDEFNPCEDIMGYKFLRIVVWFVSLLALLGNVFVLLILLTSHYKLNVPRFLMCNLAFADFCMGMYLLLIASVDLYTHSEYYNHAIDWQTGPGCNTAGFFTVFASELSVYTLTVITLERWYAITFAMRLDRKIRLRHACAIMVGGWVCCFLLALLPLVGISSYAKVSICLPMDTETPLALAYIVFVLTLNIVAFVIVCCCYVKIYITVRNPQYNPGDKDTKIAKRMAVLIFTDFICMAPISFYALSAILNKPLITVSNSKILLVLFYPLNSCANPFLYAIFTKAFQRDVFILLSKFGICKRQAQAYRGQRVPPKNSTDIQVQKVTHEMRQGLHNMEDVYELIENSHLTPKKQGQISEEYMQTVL
Sequence of Luciferin 4-monooxygenase (Photinus pyralis) (P08659 whole entry, looked up): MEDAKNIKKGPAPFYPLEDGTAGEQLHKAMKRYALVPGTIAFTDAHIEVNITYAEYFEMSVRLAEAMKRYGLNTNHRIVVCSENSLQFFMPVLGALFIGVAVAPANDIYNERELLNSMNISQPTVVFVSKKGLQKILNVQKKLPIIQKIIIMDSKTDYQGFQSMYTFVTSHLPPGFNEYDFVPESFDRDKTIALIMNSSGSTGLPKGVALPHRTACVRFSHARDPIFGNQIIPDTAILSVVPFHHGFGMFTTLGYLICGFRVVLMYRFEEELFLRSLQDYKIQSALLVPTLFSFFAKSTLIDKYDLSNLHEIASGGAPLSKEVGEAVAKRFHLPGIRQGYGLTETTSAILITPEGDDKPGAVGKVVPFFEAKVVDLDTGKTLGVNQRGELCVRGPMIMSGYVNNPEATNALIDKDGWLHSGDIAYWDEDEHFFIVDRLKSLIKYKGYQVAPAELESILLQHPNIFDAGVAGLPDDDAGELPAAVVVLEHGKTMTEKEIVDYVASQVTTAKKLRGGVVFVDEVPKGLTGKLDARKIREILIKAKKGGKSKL

In the case of `C=CC(=O)OCCOC(=O)C=C`, the Potency result in test [1], in test [2], in [3], in test [4], in [5] and in test [6] was “inactive” each time. In addition, the Potency result in [7], in [9], in test [10], in test [12] and in test [13] was “inactive” in each case. Moreover, the Potency in test [8] was 24.5 µM (active); in test [11], 43.6 µM (active); in test [14], 43.6 µM (active).
Consider `CCCCCCC1CCCC(=O)O1` (configuration not stated), for which the Potency result in [1], in test [2], in test [3], in [4], in test [5] and in [6] was “inactive” each time. The Potency entry in test [15], in test [16], in [7], in [8], in test [17] and in test [18] was “inactive” in each case. Further, the Potency result in test [9], in [10], in test [11], in [12], in [13] and in test [14] was “inactive” throughout. In addition, the activity change, positive = activation in test [19] (at 92.4 µM (top of the series)) is 0.936%.
On to `CN(C)Cc1cc(C(C)(C)C)c(O)c(C(C)(C)C)c1`, for which the Potency result in test [1], in test [2], in test [3], in test [6], in test [16] and in test [8] was “inactive” in each case. Further, the Potency result in test [17], in test [9], in test [11], in [12], in test [13] and in test [14] was “inactive” in each case. Besides, the activity change, positive = activation in test [19] (at 92.4 µM (top of the series)) is -28.5%.
As to `CC1=CCC(=C(C)C)CC1`, the Potency entry in test [1], in test [2], in test [3], in test [5], in [6] and in test [8] was “inactive” each time. The Potency result in test [17], in test [18], in test [10], in [11], in test [12] and in test [13] was “inactive” each time.
For the compound `O=S(=O)(O)c1ccc(Nc2nc(Nc3ccc(/C=C/c4ccc(Nc5nc(Nc6ccc(S(=O)(=O)O)cc6)nc(N(CCO)CCO)n5)cc4S(=O)(=O)O)c(S(=O)(=O)O)c3)nc(N(CCO)CCO)n2)cc1`, the Potency result in [1], in test [2], in test [3], in test [6], in test [15] and in test [16] was “inactive” in each case. Further, the Potency result in test [7], in test [8], in test [9], in [10], in test [11] and in test [12] was “inactive” each time. Besides, the Potency result in test [13] and in test [14] was “inactive” in each case. In addition, the activity change, positive = activation in [19] (at 42.5 µM (top of the series)) is 7.49%.
For `CCO[C@@H]1O[C@H](C(COCc2ccccc2)OCc2ccccc2)[C@H](OCc2ccccc2)[C@H]1O` (some centres not stated), the Potency entry in [1], in test [2], in test [3], in test [5], in test [16] and in [7] was “inactive” each time. Besides, the Potency result in test [17], in [12], in [13] and in test [14] was “inactive” each time. For the same compound, the activity change, positive = activation in test [19] (at 42.5 µM (top of the series)) was -48%.
Turning to `NC[C@H]1O[C@H](O[C@H]2[C@H](O[C@@H]3O[C@H](CO)[C@@H](O)[C@H]3O)C(O)[C@H](N)C[C@@H]2N)[C@H](N)[C@@H](O)[C@@H]1O` (some centres not stated), the activity change, negative = inhibition in [1] is 6.81% [at 10.5 µM]. Also, the figures for the viability change, negative = cytotoxic in test [2] and in test [6] were 0.325% [at 8.39 µM] and 0.247% [at 8.39 µM], respectively. For the same compound, the activity change, negative = cytotoxicity in [3] was 3.7% [at 8.39 µM]; in test [8], -1.39% [at 6.97 µM]; in test [10] it was -0.277% [at 6.97 µM]. For the same compound, in test [4], the activity, negative = inhibition is -13% [at 8.39 µM]. In addition, the values for the activation in [7] and in test [18] were -0.16% [at 8.39 µM] and -1.07% [at 7.01 µM], respectively. Moreover, the activation (H2AX phosphorylation) in test [17] is -1.16% [at 14 µM]. For the same compound, the results for the activity change, negative = cytotoxic in test [11] and in test [13] were 4.84% [at 6.97 µM] and 0.986% [at 6.97 µM], respectively. In test [12], the cytotoxicity is -7.77% [at 6.97 µM]. For the same compound, the cytotoxicity increase in [14] is -12.4% [at 6.97 µM].
With `CC(C)CCCCCOC(=O)CCS`, the Potency entry in test [1], in test [2], in test [3], in [5], in [6] and in [15] was “inactive” each time. The Potency entry in test [16], in test [7], in [8], in test [17], in [18] and in test [9] was “inactive” each time. Besides, the Potency entry in test [20], in [10], in [11], in test [12], in [13] and in [14] was “inactive” throughout. In addition, in test [19] (at 92.4 µM (top of the series)), the activity change, positive = activation was 3.69%.
